This is an account of results in PubChem BioAssay (NCI).

The panel holds about 83,000 compounds, 20% with a hit somewhere; the sample as a whole holds those more often.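 In brief: 96-well plates, 48 h treatment, single concentration, percent growth endpoint.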 Calls of active or inactive are those of the source. The calls were made as follows: active = growth percent below 10; inactive = the rest.

This experiment relates to DU-145 prostate. Nature of the experiment: NCI-60 one-dose screen, 48 h (100 = growth as untreated, 0 = no growth, -100 = all killed). The conditions noted are these: 10 µM unless noted.
In the case of `COc1cc(C2CC(=O)Nc3c2cnn3C)cc(OC)c1OC` (stereo not drawn), the growth is 108% (inactive).

In the case of `C=C(c1ccc(C(=O)NCCCn2ccnc2)cc1)c1cc2c(cc1C)C(C)(C)CCC2(C)C`, the growth is 34% (inactive).

For `Nc1c(Br)cc2c(c1Br)Cc1cc(Cl)ccc1-2`, the growth is 112% (inactive).

With `CCCCCCCCCCCCNC(=O)N[C@H](C(=O)N[C@H]1/C=C/CCNC(=O)/C=C/[C@H](C)NC1=O)C(C)C`, the growth was 6.45% (active).

With `C=C(C)[C@@H]1CC[C@]2(C(=O)NS(=O)(=O)c3ccccc3)CC[C@]3(C)[C@H](CC[C@@H]4[C@@]5(C)CC[C@H](OC(=O)NS(=O)(=O)c6ccccc6)C(C)(C)[C@@H]5CC[C@]43C)[C@@H]12`, the growth is 43.3% (inactive).

`FC(F)(F)c1cc(-c2nnc3n2N=C(Cl)CS3)cc(C(F)(F)F)c1`: the growth was 112% (inactive).

Take `Cc1cc(-c2ccccc2)on1`: the growth was 111% (inactive).

With `CNC(=O)c1c(NC(=O)c2cccc(C(F)(F)F)c2)sc2c1CCC(=O)C2`, the growth is 23.9% (inactive).

For `COc1ccccc1/C=C/C(=O)CCC(=O)O`, the growth was 108% (inactive).

As for `NNc1ccc(S(N)(=O)=O)cc1`, the growth was 121% (inactive).

For `CCc1c(C)c2ccc(O)c(-c3cc(-c4ccccc4)c(C#N)c(=O)[nH]3)c2oc1=O`, the growth was 96.7% (inactive).

For `O=C1OCC2=C1C(c1ccccc1)c1cc3c(cc1N2CCO)OCO3` (stereo not drawn), the growth was 69.4% (inactive).

`CCCCCCCCCCCCNC(=O)N[C@H](C(=O)N[C@H]1/C=C/OCCNC(=O)/C=C/[C@H](C(C)C)NC1=O)C(C)C`: the growth is 66.9% (inactive).

Turning to `COc1ccc(-n2nc(C(=O)Nc3ccc(F)cc3)nc2-c2cc(OC)c(OC)c(OC)c2)cc1`, the growth is 111% (inactive).

Turning to `COc1ccc2c(c1)OC1=C(C(=O)OC1)C2c1cc(OC)c2c(c1)OCCO2` (stereo not drawn), the growth was -13.7% (active).

On to `O=S1(=O)NCCN1CCNc1nccc(-c2c(-c3cccc(O)c3)nc3sccn23)n1`, for which the growth is 106% (inactive).

Take `O=C(CC(=O)C(F)(F)C(F)(F)C(F)(F)F)c1cc2ccccc2o1`: the growth is 114% (inactive).

With `Clc1cc2nc(-c3ccccc3)c(-c3ccccc3)nc2cc1Cl`, the growth was 103% (inactive).

Turning to `CC(C)(C)c1ccc(C(=O)Nc2sc3cc(O)ccc3c2C(N)=O)cc1`, the growth is 69.7% (inactive).

For the molecule `CC1=CCC2C1CC=C(C)C(CC[C@H]1[C@@](C)(O)CCC3OC(C)(C)[C@H](OC(=O)c4ccccc4)CC[C@@]31C)C2(C)C` (stereo partly drawn), the growth is 106% (inactive).

In the case of `CC(=O)C1CCC2C3CC(C)=C4CC(O)CCC4(C)C3CCC12C` (stereo not drawn), the growth was 119% (inactive).

Turning to `CCCCCCCCCCCCCC`, the growth is 135% (inactive).

For `CCN(CCC#N)c1ccccc1`, the growth is 113% (inactive).

Take `O=S1(=O)NCCCN1CCNc1nccc(-c2c(-c3cccc(O)c3)nc3sccn23)n1`: the growth is 74.2% (inactive).

Consider `COc1ccc(-c2conc2-n2nc(-c3ccccc3)nc2-c2ccccc2)cc1`, for which the growth was 119% (inactive).

Consider `COc1ccccc1CNCCCN1C(=O)c2ccc3c4c(ccc(c24)C1=O)C(=O)N(CCCCNCCCN)C3=O`, for which the growth was -72.6% (active).

As to `Cc1ccc(C(=O)CC(=O)C(F)(F)C(F)(F)C(F)(F)F)s1`, the growth was 104% (inactive).

As to `O=C1CCCN1C(O)CCN(Cc1ccccc1)Cc1ccc(Cl)cc1` (stereo not drawn), the growth was 110% (inactive).

For the molecule `Nc1c(N)c2ccccc2c2ccccc12`, the growth is 111% (inactive).

As for `CCOC(=O)C1=C(C)NC(=S)NC1c1ccccc1` (stereo not drawn), the growth was 109% (inactive).

Take `CCOC(=O)C1=C(C(=O)OCC)N(c2cc(OC)c(OC)c(OC)c2)C(N)=C(C#N)C1c1cc(=O)[nH]c2ccccc12` (stereo not drawn): the growth was 104% (inactive).

Regarding `CC(=O)Nc1ccc(/C=N/N2CCCCCC2)cc1`, the growth was 102% (inactive).

As for `CCOC(=O)c1cnc(SCC)nc1SC#N`, the growth was 103% (inactive).

With `COc1cc(OC)c(C(=O)/C=C/c2cccc(OC(C)=O)c2)cc1CC=C(C)C`, the growth is 69.2% (inactive).

As to `COc1cc2ccc(C(C)=O)cc2cc1OC`, the growth was 111% (inactive).

On to `CN1CCCN(CCNc2nccc(-c3c(-c4cccc(O)c4)nc4sccn34)n2)S1(=O)=O`, for which the growth is 54.7% (inactive).

With `CCN(CC)c1ccc(/C=C2/NC(=O)NC2=O)cc1`, the growth was 64.3% (inactive).

`CCOC(=O)c1ccc2c(c1)[n+](=O)c(C(=O)c1ccc3ccccc3c1)c(C(F)(F)F)n2[O-]`: the growth is -100% (active).
